Experimental data as given in PubChem BioAssay (NCATS).
Inconclusive results are not listed. Active and inactive are the calls of the source. Unless noted, calls come from the whole dose curve; as a rule, active = well fitted curve in the direction sought with a large enough effect; inconclusive = small, poorly fitted or top-dose-only effect, or another doubt; inactive = no such curve, though single readings can be large; an effect the other way counts as inactive or inconclusive.

Key:
[1] = Cell Viability - BJ (AID 421; calls by dose curve;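 note: potency is the fitted concentration of half-maximal effect; cells exposed to compound for 40 hours at 37 °C before readout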); conditions: BJ fibroblast viability, qHTS
Procedure, shortened: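 Luminescent ATP signal (CellTiter-Glo, 20 min at room temperature) served as the read-out of viable BJ cells after 40 hours of compound treatment. Responses were scaled between DMSO and 100 uM tamoxifen, and AC50 values were obtained by Hill modeling.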

[2] = Cell Viability - Jurkat (AID 426;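 active = dose-dependent loss of cell ATP signal giving a full or clear fitted curve, ranked by lower potency value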;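 note: potency is the fitted concentration of half-maximal effect; cells exposed to compound for 40 hours at 37 °C before ATP read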); conditions: qHTS
Procedure, shortened: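 Cells of the human T-cell leukemia line Jurkat (E6-1) are seeded at 5000 per well, treated with compound across a concentration range for 40 hours at 37 °C, then lysed with CellTiter-Glo; luminescence reports ATP.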

[3] = Cell Viability - Hek293 (AID 427;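 active = compounds whose dose-response curve shows a full or clear partial loss of cell viability, called from curve shape rather than a numeric limit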;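 note: potency is the fitted concentration of half-maximal effect; cells exposed to compound for 40 hours at 37 °C before reading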); conditions: qHTS
Procedure, shortened: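 Luminescent ATP read-out (CellTiter-Glo, 20 min RT) after 40 hr compound exposure at 37 °C in complete medium. Signal normalized to DMSO (basal) and 100 uM tamoxifen (100% inhibition); concentration-response fitted with the standard Hill equation to give AC50.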

[4] = Cell Viability - HepG2 (AID 433; calls by dose curve;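 note: potency is the fitted concentration of half-maximal effect; potency for ATP loss meaning cytotoxicity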); conditions: qHTS
Procedure, shortened: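 Cytotoxicity read as ATP loss (CellTiter-Glo luminescence) after 40 hr compound exposure of HepG2, 1500 cells/well, 37 °C. AC50 by Hill equation; 0% set by DMSO, 100% inhibition by 100 uM tamoxifen.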

[5] = Cell Viability - MRC5 (AID 434; calls by dose curve;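 note: potency is the fitted concentration of half-maximal effect; potency reflects cytotoxicity seen as loss of intracellular ATP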); conditions: MRC5 lung fibroblast viability, qHTS
Procedure, shortened: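 ATP luminescence read-out (CellTiter-Glo, 20 min RT) after 40 hr, 37 °C compound exposure of 1500 MRC5 cells/well. Data normalized to DMSO (basal) and 100 uM tamoxifen (100% inhibition); AC50 from standard Hill equation.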

[6] = Cell Viability - SK-N-SH (AID 435; calls by dose curve; note: potency is the fitted concentration of half-maximal effect); conditions: SK-N-SH neuroblastoma cell viability qHTS
Procedure, shortened: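 qHTS cytotoxicity: CellTiter-Glo ATP luminescence after 40 h compound exposure of human neuroblastoma SK-N-SH cells at 37 °C. AC50 derived by Hill-equation fitting, with DMSO as basal and 100 uM tamoxifen as full inhibition.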

[7] = target: Mitogen-activated protein kinase 10 (Mus musculus) (UniProt Q61831); assay: JNK3 AlphaScreen Assay (AID 530; active = well fitted curve in either direction with a large enough effect, not every such curve was filed as active;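 note: kinase came from lysate of stimulated human HepG2 cells; signal reports phosphorylation of biotinylated GST-cJun 1-79 at Ser73 with 10 µM ATP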); conditions: JNK3 lysate, c-Jun phosphorylation; series mostly up to 57.1 µM
Procedure, shortened: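 Activity was read by AlphaScreen after JNK3-containing HepG2 lysate (cytokine pre-activated) phosphorylated biotinylated GST-cJun with 10 uM ATP at room temperature. Phospho-Ser73 cJun antibody with Protein-A acceptor beads provided detection.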

[8] = Cell Viability - N2a (AID 540); conditions: N2a mouse neuroblastoma cell viability; series mostly up to 92.2 µM; note: nearly all actives have a fitted effect of over 45% in size
Procedure, shortened: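 Cytotoxicity was scored as loss of cellular ATP in N2a cells, a mouse neuroblastoma line. Compounds are applied in a qHTS concentration series for 40 hr at 37 °C.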

[9] = Cell Viability - NIH 3T3 (AID 541); conditions: NIH 3T3 cell viability, qHTS; series mostly up to 92.2 µM; note: nearly all actives have a fitted effect of over 25% in size
Procedure, shortened: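 Cells seeded at 1000/well, rested 5 hr at 37 °C, then dosed and incubated 40 hr at 37 °C. CellTiter-Glo added, 20 min room temperature, luminescence read. AC50 by Hill fit.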

[10] = Cell Viability - HUV-EC-C (AID 542); conditions: HUV-EC-C endothelial cell viability, qHTS; series mostly up to 92.2 µM; note: nearly all actives have a fitted effect of over 35% in size
Procedure, shortened: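 Cells were seeded at 1000 per well and incubated 5 hr at 37 °C before compound addition. After 40 hr at 37 °C, CellTiter-Glo reagent was added for 20 min and luminescence read. AC50 values came from Hill-equation modelling.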

[11] = Cell Viability - H-4-II-E (AID 543); conditions: H-4-II-E rat hepatoma viability; series mostly up to 92.2 µM; note: nearly all actives have a fitted effect of over 35% in size
Procedure, shortened: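 Cells seeded at 1500 per well and rested 5 hr; compounds added; 40 hr incubation at 37 °C; CellTiter-Glo added, 20 min at room temperature; luminescence read. Hill-equation fits gave AC50.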

[12] = Cell Viability - SH-SY5Y (AID 544); conditions: SH-SY5Y neuroblastoma cell viability; series mostly up to 92.2 µM; note: nearly all actives have a fitted effect of over 55% in size
Procedure, shortened: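 Cells were plated at 1500 per well and allowed 5 hr at 37 °C. Compounds were added across a concentration range and incubated 40 hr at 37 °C. CellTiter-Glo was added for 20 min at room temperature before luminescence reading.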

[13] = Cell Viability - Renal Proximal Tubule (AID 545); conditions: renal proximal tubule cells viability, primary cells of rat origin; series mostly up to 91.7 µM; note: nearly all actives have a fitted effect of over 40% in size
Procedure, shortened: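 Viability taken as intracellular ATP (CellTiter-Glo luminescence) after 40 hr, 37 °C compound treatment of primary proximal tubule cells from rat kidney, 1000 cells/well; Hill-equation fits of qHTS concentration-response data gave AC50.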

[14] = Cell Viability - Mesenchymal (AID 546); conditions: mesenchymal cells viability, qHTS; series mostly up to 91.7 µM;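 note: cells exposed to compound for 40 hours before reading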
Procedure, shortened: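 Human renal mesenchymal cells (glomerulus-derived), 1000 cells/well, 5 hr 37 °C pre-incubation; compound 40 hr, 37 °C; CellTiter-Glo, 20 min RT; luminescence; AC50 via Hill equation.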

[15] = Cellular Toxicity (caspase-3) HepG2 (AID 654); conditions: HepG2 caspase-3 activation, luminescence, 0% = DMSO only, 100% = tamoxifen; series mostly up to 92.2 µM;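 note: cells exposed to compound for 16 hours before reading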
Procedure, shortened: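 Caspase 3/7 activation in HepG2 is measured as rising luminescence after a 16 hr treatment at 37 °C. Values are scaled between DMSO basal and 100 uM tamoxifen, and AC50 is fitted with the Hill equation.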

[16] = Cellular Toxicity (caspase-3) Jurkat (AID 655); conditions: Jurkat caspase-3 activation, luminescence, DMSO = 0%, tamoxifen = 100%; series mostly up to 92.2 µM;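 note: cells exposed to compound for 16 h at 37 °C before reading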
Procedure, shortened: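 Luminescent Caspase-Glo 3/7 read-out (20 min, room temperature) after 16 h compound treatment at 37 C of 5000 Jurkat cells per well. AC50 derived by Hill-equation fitting, scaled between DMSO basal and 100 uM tamoxifen stimulation.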

[17] = Cellular Toxicity (caspase-3) HUV-EC-C (AID 656); conditions: HUV-EC-C cells, caspase-3 activation (apoptosis), vehicle = 0, 100 µM tamoxifen = 100%; series mostly up to 92.2 µM
Procedure, shortened: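 Luminescent Caspase-Glo 3/7 readout after 16 h, 37 °C compound exposure of HUV-EC-C endothelial cells, 1000 per well, complete medium. AC50 derived by Hill fitting, with DMSO as baseline and 100 uM tamoxifen as full activation.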

[18] = Cellular Toxicity (caspase-3) SHSY5Y (AID 657); conditions: SH-SY5Y caspase-3 activation, DMSO zero, 10 µM staurosporine = 100%; series mostly up to 91.7 µM
Procedure, shortened: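 Luminescent Caspase-Glo 3/7 read-out, 1 hr room temperature, follows 16 hours of compound treatment of SH-SY5Y cells at 37 °C. Normalization: DMSO basal, 10 uM staurosporine as 100%; AC50 values from Hill-equation concentration-response fits.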

[19] = Cellular Toxicity (caspase-3) BJ (AID 658); conditions: BJ fibroblasts, luminescence, normalized: DMSO 0%, staurosporine 100%; series mostly up to 91.7 µM
Procedure, shortened: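 qHTS, BJ fibroblasts, 1000 cells/well; 5 hr preincubation, 16 hr compound, 37 °C; Caspase-Glo 3/7 reagent, 1 hr RT; luminescence. DMSO = 0%, 10 uM staurosporine = 100%. Hill-equation AC50.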

[20] = Cellular Toxicity (caspase-3) MRC-5 (AID 659); conditions: MRC-5 cells, luminescence, normalized: DMSO 0%, 10 µM staurosporine 100%; series mostly up to 91.7 µM
Procedure, shortened: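 MRC-5 fibroblasts, 1500/well; 16 h cpd, 37 °C; Caspase-Glo 3/7, 1 h RT; lumi read. Norm: DMSO = 0%, 10 uM staurosporine = 100%. Hill-fit AC50 from qHTS conc-response.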

[21] = Cellular Toxicity (caspase-3) Mesangial (AID 660); conditions: mesangial cells, normalized: DMSO 0%, 100 µM tamoxifen 100%; series mostly up to 91.7 µM;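 note: combined caspase 3 and 7 activity read by Caspase-Glo luminescence; cells exposed to compound for 16 h before the caspase read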
Procedure, shortened: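 Seed cells derived from normal human renal glomeruli, incubate 5 h, add compounds across concentrations and incubate 16 h at 37 °C. Caspase 3/7 activation is then quantified by luciferase light, with AC50 derived by Hill modeling.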

[22] = Cellular Toxicity (caspase-3) SK-N-SH (AID 661); conditions: SK-N-SH caspase-3 activation, qHTS, DMSO as zero, staurosporine as full; series mostly up to 91.7 µM
Procedure, shortened: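 Cells were seeded and incubated 5 hr at 37 °C, dosed with compound over a concentration range for 16 hr, then given Caspase-Glo 3/7 reagent for 1 hr at room temperature before luminescence reading.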

Measured: Potency

CC(C)(c1cc(Br)c(O)c(Br)c1)c1cc(Br)c(O)c(Br)c1
inactive: [1] > 92 µM | [2] > 92 µM | [3] > 92 µM | [4] > 92 µM | [5] > 92 µM | [6] > 92 µM | [7] | [8] | [9] | [10] | [11] | [12] | [13] | [14] | [15] | [16] | [17] | [18] | [19] | [20] | [21] | [22]
